Measured values taken from publication PMC7862700, “An all-to-all approach to the identification of sequence-specific readers for epigenetic DNA modifications on cytosine”.

Key:
Assay in all cases: DAPPL (digital affinity profiling via proximity ligation, sequencing); 10 mM Tris-HCl pH 7.5, 50 mM NaCl, 1 mM DTT, 4% glycerol, room temperature, 30 min; GST-TFs on glutathione beads, 16-mer random dsDNA library, 0.1% formaldehyde crosslink after washing; high values mean tight binding
FEV = target: T1, FEV (Homo sapiens, UniProt Q99581 1-238); details: protein: recombinant; tags: N-terminal GST; dsDNA, one strand shown
T1 sequence: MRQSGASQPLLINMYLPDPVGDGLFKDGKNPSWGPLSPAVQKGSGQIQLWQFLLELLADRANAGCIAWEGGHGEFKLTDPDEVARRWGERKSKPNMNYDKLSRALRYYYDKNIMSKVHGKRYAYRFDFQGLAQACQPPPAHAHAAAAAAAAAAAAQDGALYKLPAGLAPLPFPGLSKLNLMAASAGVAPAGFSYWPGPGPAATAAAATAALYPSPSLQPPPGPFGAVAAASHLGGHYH
Summary of the method: (§1)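 Each value of binding signal is a hexamer's read frequency for a factor divided by the same hexamer's frequency in the tag-only sample. Barcoded, bead-captured GST fusions of human transcription factors made in yeast were pooled with that sample and incubated with 200 nmole of a random double-stranded 16-mer DNA library in Tris/NaCl/DTT/glycerol buffer at room temperature for 30 min. Washing, 0.1% formaldehyde crosslinking, proximity ligation, PCR and Illumina NextSeq500 sequencing followed.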

ETV5 = ETV5 (Homo sapiens, UniProt P41161 1-510); details: protein: recombinant; tags: N-terminal GST; dsDNA, one strand shown
Summary of the method: as §1

HSF1 = HSF1 (Homo sapiens, UniProt Q00613 1-529); details: protein: recombinant; tags: N-terminal GST; chain copies: 3; dsDNA, one strand shown
Summary of the method: as §1

SPIC = target: T2, SPIC (Homo sapiens, UniProt Q8N5J4 1-248); details: protein: recombinant; tags: N-terminal GST; dsDNA, one strand shown
T2 sequence: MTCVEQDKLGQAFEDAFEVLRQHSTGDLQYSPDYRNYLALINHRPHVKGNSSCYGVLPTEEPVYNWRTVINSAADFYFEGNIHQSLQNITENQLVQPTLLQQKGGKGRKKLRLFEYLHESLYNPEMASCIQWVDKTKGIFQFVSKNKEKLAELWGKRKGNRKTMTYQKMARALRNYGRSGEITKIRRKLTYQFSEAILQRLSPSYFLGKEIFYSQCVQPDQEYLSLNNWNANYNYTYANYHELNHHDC
Summary of the method: as §1

ELF4 = ELF4 (Homo sapiens, UniProt Q99607 1-663); details: protein: recombinant; tags: N-terminal GST; dsDNA, one strand shown
Summary of the method: as §1

ELK4 = target: T3, ELK4 (Homo sapiens, UniProt P28324-2 1-405); details: protein: recombinant; tags: N-terminal GST; dsDNA, one strand shown
T3 sequence: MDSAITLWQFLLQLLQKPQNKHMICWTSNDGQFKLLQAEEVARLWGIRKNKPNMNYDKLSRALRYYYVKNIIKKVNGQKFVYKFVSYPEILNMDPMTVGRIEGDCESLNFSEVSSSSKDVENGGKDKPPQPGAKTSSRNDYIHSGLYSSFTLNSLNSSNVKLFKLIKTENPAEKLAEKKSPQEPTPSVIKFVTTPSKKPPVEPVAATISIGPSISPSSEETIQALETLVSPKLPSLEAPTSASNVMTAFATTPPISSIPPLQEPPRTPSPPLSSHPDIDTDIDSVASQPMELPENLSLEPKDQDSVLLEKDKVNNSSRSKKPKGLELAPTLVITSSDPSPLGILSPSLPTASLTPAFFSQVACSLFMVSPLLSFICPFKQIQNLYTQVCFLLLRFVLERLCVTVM
Summary of the method: as §1

ETV2 = target: T4, ETV2 (Homo sapiens, UniProt O00321 1-342); details: protein: recombinant; tags: N-terminal GST; dsDNA, one strand shown
T4 sequence: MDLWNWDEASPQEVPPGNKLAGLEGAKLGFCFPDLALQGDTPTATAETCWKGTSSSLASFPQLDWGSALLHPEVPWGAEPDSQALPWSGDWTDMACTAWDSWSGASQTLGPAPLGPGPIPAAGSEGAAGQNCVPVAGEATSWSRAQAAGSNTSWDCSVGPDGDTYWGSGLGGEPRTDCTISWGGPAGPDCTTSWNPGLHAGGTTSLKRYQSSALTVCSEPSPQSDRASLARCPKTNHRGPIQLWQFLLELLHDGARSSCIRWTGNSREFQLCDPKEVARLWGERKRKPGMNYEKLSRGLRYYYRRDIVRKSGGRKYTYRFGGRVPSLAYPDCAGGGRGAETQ
Summary of the method: as §1

ELF3 = target: T5, ELF3 (Homo sapiens, UniProt P78545 1-371); details: protein: recombinant; tags: N-terminal GST; dsDNA, one strand shown
T5 sequence: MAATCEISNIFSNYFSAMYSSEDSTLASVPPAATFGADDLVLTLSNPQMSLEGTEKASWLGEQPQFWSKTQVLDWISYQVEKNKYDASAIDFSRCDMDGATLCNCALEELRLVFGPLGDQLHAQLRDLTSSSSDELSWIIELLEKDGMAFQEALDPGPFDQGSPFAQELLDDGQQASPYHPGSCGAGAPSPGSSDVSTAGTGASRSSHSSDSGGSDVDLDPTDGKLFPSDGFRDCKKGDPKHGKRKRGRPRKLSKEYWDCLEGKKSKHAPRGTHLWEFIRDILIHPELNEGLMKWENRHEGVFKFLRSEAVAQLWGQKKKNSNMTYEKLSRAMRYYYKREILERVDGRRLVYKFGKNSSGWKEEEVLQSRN
Summary of the method: as §1

CRX = CRX (Homo sapiens, UniProt O43186 1-299); details: protein: recombinant; tags: N-terminal GST; dsDNA, one strand shown
Summary of the method: as §1

Sequence of CRX (O43186 whole entry): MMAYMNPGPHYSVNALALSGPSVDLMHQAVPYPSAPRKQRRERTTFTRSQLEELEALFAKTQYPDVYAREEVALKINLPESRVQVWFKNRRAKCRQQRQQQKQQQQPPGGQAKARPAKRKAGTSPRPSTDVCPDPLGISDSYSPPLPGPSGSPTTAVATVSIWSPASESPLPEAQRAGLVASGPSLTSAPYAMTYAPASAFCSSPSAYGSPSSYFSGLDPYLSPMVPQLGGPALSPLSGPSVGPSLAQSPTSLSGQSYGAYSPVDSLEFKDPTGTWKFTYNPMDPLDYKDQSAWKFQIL
Sequence of ETV5 (P41161 whole entry): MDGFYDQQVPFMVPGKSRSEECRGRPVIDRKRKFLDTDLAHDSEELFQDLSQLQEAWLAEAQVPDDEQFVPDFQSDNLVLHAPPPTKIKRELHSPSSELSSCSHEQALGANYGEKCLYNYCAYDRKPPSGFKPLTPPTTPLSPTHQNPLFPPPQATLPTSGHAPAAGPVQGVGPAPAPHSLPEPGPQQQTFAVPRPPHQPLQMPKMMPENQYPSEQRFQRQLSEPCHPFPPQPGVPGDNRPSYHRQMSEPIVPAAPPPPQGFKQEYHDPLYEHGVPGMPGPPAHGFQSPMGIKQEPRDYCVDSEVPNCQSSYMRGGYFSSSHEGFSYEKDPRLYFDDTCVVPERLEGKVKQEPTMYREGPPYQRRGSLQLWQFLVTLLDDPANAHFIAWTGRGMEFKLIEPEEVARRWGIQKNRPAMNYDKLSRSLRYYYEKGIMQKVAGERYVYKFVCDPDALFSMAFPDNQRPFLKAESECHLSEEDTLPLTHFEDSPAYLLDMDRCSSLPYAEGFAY
Sequence of HSF1 (Q00613 whole entry): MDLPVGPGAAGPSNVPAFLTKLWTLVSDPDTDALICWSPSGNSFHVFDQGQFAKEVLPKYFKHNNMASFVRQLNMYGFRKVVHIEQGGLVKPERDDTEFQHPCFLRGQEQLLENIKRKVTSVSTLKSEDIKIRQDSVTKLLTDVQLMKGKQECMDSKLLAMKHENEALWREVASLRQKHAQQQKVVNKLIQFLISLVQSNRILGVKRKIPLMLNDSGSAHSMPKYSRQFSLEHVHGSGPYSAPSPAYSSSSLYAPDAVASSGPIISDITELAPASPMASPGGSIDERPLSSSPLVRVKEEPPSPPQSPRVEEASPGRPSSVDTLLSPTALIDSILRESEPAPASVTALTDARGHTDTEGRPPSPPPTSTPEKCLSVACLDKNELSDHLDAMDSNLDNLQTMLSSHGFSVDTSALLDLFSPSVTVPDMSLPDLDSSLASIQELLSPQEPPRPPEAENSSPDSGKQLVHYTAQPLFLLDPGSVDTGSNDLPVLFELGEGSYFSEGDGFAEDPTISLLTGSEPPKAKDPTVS
Sequence of ELF4 (Q99607 whole entry): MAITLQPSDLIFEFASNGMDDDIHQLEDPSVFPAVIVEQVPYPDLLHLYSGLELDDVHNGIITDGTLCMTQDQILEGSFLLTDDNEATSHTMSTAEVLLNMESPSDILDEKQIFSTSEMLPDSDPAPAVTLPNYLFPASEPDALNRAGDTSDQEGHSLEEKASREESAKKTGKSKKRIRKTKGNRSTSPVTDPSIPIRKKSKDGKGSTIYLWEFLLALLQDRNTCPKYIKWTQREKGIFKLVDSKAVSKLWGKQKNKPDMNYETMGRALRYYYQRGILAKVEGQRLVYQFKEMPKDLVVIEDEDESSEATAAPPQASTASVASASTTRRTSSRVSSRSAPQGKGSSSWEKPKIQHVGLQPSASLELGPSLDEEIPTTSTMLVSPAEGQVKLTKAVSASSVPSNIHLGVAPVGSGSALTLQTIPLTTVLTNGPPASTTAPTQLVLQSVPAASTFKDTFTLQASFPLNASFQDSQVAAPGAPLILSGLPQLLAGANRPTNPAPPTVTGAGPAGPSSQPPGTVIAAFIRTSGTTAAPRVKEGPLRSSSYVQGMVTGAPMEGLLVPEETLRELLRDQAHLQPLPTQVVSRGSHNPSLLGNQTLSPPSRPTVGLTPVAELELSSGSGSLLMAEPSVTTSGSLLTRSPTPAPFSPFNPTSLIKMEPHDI

CTCGAT
binding signal (FEV): 1.29 fold enrichment (6-mer frequency, TF over GST control)
binding signal (ETV5): 1.3 fold enrichment (6-mer frequency, TF over GST control)
binding signal (HSF1): 2.06 fold enrichment (6-mer frequency, TF over GST control)
binding signal (SPIC): 1.46 fold enrichment (6-mer frequency, TF over GST control)
binding signal (ELF4): 1.43 fold enrichment (6-mer frequency, TF over GST control)
binding signal (ELK4): 1.59 fold enrichment (6-mer frequency, TF over GST control)
binding signal (ETV2): 1.25 fold enrichment (6-mer frequency, TF over GST control)
binding signal (ELF3): 1.09 fold enrichment (6-mer frequency, TF over GST control)
binding signal (CRX): 1.48 fold enrichment (6-mer frequency, TF over GST control)
